The values below come from PubChem BioAssay (EPA / NIEHS).

Records with an inconclusive call do not appear. Calls of active or inactive are those of the source. The calls were made as follows: active = hit-call score of the fitted dose curve at least 0.9, where 1 is the maximum; inconclusive = response in the unintended direction; inactive = score below 0.9.

Assay [1] concerns NCBI gene 100848466. Briefly: NVS_NR_bPR: NovaScreen (NVS) Nuclear Receptor Binding Assay for bovine Progextron Receptor (PR) (AID 2283343). In short, it runs like this: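 Membranes from bovine uterus; radiolabelled ligand plus test chemical; 18 h; scintillation read-out. Activity = signal loss vs DMSO. Primary: 25 uM, duplicate; secondary: concentration series.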
Assay [2] concerns the target Androgen Receptor/SRC-1 Co-activator, AR (gene 367) (UniProt P10275). The experiment in a line: OT_AR_ARSRC1_0960: Odyssey Thera (OT) 16-hour HEK293T Protein-Complementation Assay for Androgen Receptor/SRC-1 Co-activator (AID 2283353).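 Also: actives raise the signal above DMSO so potency reflects increased AR and SRC-1 complex.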 In short, it runs like this: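 Interaction of AR with SRC-1 was followed by YFP fragment complementation in HEK293T cells after 16 h of dosing. Gain of nuclear-over-cytoplasmic 488 nm fluorescence against DMSO controls defined activity.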

For assay [3] the target is unchanged. Briefly: OT_AR_ARSRC1_0480: Odyssey Thera (OT) 8-hour HEK293T Protein-Complementation Assay for Androgen Receptor/SRC-1 Co-activator (AID 2283354).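 Also: hits raise the complementation signal above DMSO so AC50 marks enhancers.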 In short, it runs like this: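 Measures AR/SRC-1 binding by Venus YFP fragment complementation in HEK293T stable lines at 8 h post-dose. Imaging quantifies the 488nm nucleus/cytoplasm ratio in ≥400 cells; DMSO defines baseline.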

Assay [4] concerns the target Estrogen receptor beta (Homo sapiens) (UniProt Q92731). The experiment in a line: OT_ER_ERbERb_0480: Odyssey Thera (OT) 8-hour HEK293T Protein-Complementation Assay for Estrogen Receptor-beta/-beta Homodimer (AID 2283357).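 Also: active means signal gain over DMSO baseline.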 In short, it runs like this:
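Cells (HEK293T, stable ER-beta LBD PCA pair) are treated 8 hours, fixed and Draq5-stained; signal is fluorescence intensity increase relative to vehicle, fitted in the gain direction.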

Assay [5] deals with Retinoic acid receptor alpha (Homo sapiens) (UniProt P10276). The experiment in a line: NVS_NR_hRAR_Antagonist: NovaScreen (NVS) Nuclear Receptor Binding Assay for human Retinoic Acid Alpha Receptor Antagonism (RAR) (AID 2283358). In short, it runs like this: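 TR-FRET, cell-free, antagonist format; 2 h incubation after dosing; DMSO = baseline; signal loss fitted; 25 uM duplicate primary, then conc. series.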
Chain of Retinoic acid receptor alpha (Homo sapiens) (P10276 whole entry, looked up): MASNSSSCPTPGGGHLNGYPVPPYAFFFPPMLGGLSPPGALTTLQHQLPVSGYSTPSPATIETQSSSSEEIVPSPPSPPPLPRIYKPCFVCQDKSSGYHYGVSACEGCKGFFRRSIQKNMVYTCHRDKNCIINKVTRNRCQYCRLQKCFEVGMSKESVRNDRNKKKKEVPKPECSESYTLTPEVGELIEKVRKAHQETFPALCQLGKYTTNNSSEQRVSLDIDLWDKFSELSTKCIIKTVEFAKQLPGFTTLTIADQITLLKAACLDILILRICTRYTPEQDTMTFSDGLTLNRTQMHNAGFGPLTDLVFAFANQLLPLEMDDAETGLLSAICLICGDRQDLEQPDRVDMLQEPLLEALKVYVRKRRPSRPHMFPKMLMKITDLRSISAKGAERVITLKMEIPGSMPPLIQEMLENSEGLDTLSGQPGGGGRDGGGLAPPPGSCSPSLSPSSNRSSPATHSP

Assay [6] relates to guinea pig Histamine Receptor (H2), gene 100729734. The experiment in a line: NVS_GPCR_gH2: NovaScreen (NVS) G Protein-Coupled Receptor Assay for guinea pig Histamine Receptor (H2) (AID 2283342). In short, it runs like this:
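Radioligand displacement on guinea pig striatal membranes, 1 h after dosing, filter-based scintillation counting; loss of signal versus DMSO. Single-point screen at 25 uM in duplicate, then concentration-response up to 50 uM.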

For assay [7], the target named is Bile acid receptor (Homo sapiens) (UniProt Q96RI1). The experiment in a line: NVS_NR_hFXR_Antagonist: NovaScreen (NVS) Nuclear Receptor Binding Assay for human Farnesoid X Receptor Antagonism (FXR) (AID 2283350). In short, it runs like this: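 Cell-free TR-FRET ligand-binding read-out on human FXR (NR1H4) in antagonist mode, measured 1 h after dosing. Primary screen in duplicate at 25 uM, actives retested in concentration series; signal loss scored versus DMSO.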
Chain of Bile acid receptor (Homo sapiens) (Q96RI1 whole entry, looked up): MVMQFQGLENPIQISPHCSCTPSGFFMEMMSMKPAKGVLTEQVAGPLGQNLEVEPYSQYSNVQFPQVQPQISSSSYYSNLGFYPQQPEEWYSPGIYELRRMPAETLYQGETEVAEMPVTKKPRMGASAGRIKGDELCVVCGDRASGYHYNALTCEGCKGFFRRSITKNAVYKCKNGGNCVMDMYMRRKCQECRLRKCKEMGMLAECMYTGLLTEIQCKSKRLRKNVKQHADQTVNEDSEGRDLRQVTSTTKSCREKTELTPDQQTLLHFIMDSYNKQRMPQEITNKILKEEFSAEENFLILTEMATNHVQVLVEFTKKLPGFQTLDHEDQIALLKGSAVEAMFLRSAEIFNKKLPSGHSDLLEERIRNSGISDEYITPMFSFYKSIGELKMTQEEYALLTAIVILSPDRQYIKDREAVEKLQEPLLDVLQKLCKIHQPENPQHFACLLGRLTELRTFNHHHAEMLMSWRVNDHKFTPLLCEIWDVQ

The target of assay [8] is human Constitutive Androstane Receptor (CAR), NR1I3 (gene 9970) (UniProt Q14994). The experiment in a line: NVS_NR_hCAR_Antagonist: NovaScreen (NVS) Nuclear Receptor Binding Assay for human Constitutive Androstane Receptor Antagonism (CAR) (AID 2283344). In short, it runs like this: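 Cell-free TR-FRET binding read 1 h after dosing, antagonist mode; loss of signal versus DMSO baseline. Primary screen in duplicate at a single 25 uM; actives retested in concentration series.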
Chain of human Constitutive Androstane Receptor (CAR), NR1I3 (gene 9970) (Q14994 whole entry, looked up): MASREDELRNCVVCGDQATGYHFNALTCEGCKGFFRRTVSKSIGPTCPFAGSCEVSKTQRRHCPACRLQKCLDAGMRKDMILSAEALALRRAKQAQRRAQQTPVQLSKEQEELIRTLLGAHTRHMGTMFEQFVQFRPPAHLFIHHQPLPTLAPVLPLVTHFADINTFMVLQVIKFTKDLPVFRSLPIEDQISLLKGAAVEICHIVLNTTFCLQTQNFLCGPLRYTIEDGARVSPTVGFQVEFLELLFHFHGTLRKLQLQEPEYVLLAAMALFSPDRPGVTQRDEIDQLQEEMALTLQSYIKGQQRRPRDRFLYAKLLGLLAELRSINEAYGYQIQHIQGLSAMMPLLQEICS

The target in assay [9] is human Thyroid Receptor Alpha (TRa), THRA (gene 7067) (UniProt P10827). The experiment in a line: NVS_NR_hTRa_Antagonist: NovaScreen (NVS) Nuclear Receptor Binding Assay for human Thyroid Receptor Alpha Antagonism (TRa) (AID 2283362).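 Also: activity is loss of signal relative to DMSO baseline.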 In short, it runs like this:
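Cell-free AlphaLISA chemiluminescent binding read 1 h after dosing, antagonist mode; signal loss versus DMSO baseline. Primary screen in duplicate at 25 uM, then concentration series for actives.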

The target of assay [10] is Estrogen receptor (Homo sapiens) (UniProt P03372). The experiment in a line: OT_ER_ERaERa_1440: Odyssey Thera (OT) 24-hour HEK293T Protein-Complementation Assay for Estrogen Receptor-alpha/-alpha Homodimer (AID 2283349).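 Also: hits raise fluorescence above DMSO for agonists and antagonists alike.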 In short, it runs like this:
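Protein-fragment complementation between two human ERα ligand-binding domains (aa 310-547) in stably transfected HEK293T cells was monitored after 24 h treatment, using fluorescence intensity relative to vehicle controls.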

For assay [11] the target is unchanged. Briefly: OT_ER_ERaERa_0480: Odyssey Thera (OT) 8-hour HEK293T Protein-Complementation Assay for Estrogen Receptor-alpha/-alpha Homodimer (AID 2283351).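 Also: rise in fluorescence from reassembled reporter fragments on ERα LBD homodimer in nucleus or whole cell.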 In short, it runs like this:
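Binding reporter in which dimerisation of ERα LBD (aa 310-547) fusions reconstitutes a fluorescent reporter in HEK293T cells. Compounds incubated 8 h; mean fluorescence intensity increase versus DMSO scored.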

In assay [12] the target is T1, Estrogen receptor (Homo sapiens) + Estrogen receptor beta (Homo sapiens) (UniProt P03372+Q92731). The experiment in a line: OT_ER_ERaERb_1440: Odyssey Thera (OT) 24-hour HEK293T Protein-Complementation Assay for Estrogen Receptor-alpha/-beta Homodimer (AID 2283356).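 Also: heteromer of ER alpha and ER beta binding domains; hits raise reporter fluorescence and both agonists and antagonists give an increase.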 In short, it runs like this: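 HEK293T stably expressing a PCA of ER alpha LBD (aa 310-547) and ER beta LBD (aa 263-489). After 24 h compound exposure, mean fluorescence intensity in nucleus (agonists) or nucleus and cytoplasm (antagonists) measured by laser scanning cytometry versus vehicle.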
T1 sequence (P03372 whole entry, looked up, the tested form may be a part): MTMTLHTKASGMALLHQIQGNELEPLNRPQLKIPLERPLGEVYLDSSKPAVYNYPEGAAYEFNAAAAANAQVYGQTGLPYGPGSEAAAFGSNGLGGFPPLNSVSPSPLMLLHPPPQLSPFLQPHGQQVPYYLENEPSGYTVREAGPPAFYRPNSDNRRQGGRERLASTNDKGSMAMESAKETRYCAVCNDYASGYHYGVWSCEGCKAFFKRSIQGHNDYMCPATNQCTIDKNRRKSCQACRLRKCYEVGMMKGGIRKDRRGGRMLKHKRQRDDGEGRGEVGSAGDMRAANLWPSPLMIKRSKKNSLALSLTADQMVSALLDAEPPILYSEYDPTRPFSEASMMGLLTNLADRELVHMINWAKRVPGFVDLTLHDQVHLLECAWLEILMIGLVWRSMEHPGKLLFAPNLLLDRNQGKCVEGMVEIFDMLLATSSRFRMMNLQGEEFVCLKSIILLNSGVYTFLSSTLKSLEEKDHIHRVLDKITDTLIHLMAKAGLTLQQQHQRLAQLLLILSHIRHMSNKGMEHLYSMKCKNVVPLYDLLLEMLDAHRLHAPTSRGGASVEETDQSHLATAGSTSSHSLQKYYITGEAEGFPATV
T1 sequence (Q92731 whole entry, looked up, the tested form may be a part): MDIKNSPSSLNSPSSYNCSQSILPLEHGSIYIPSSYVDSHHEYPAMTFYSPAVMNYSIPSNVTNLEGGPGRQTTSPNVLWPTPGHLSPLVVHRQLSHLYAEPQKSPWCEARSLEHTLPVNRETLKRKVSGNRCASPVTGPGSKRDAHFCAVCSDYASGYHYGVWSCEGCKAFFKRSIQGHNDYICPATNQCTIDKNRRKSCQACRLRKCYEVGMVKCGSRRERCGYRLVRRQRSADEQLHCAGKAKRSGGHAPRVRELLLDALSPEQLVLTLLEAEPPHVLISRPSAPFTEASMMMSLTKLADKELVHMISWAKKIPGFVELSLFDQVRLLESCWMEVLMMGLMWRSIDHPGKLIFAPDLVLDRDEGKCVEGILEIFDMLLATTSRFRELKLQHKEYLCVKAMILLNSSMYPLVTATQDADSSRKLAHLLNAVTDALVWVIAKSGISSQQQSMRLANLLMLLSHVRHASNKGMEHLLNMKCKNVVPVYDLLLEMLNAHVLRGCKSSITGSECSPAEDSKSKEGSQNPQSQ

Assay [13] concerns the target human Peroxisome Proliferator-activated Receptor alpha (PPARa), PPARA (gene 5465) (UniProt Q07869). Briefly: NVS_NR_hPPARa: NovaScreen (NVS) Nuclear Receptor Binding Assay for human Peroxisome Proliferator-activated Receptor alpha (PPARa) (AID 2283359).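 Also: activity means loss of TR-FRET signal versus DMSO baseline.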 In short, it runs like this:
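Chemicals were first screened in duplicate at 25 uM, and active ones were retested across concentration series. Binding was monitored by TR-FRET one hour after dosing, with decreased signal against DMSO counted as activity.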

For assay [14], the target named is PGR (gene 5241) (UniProt P06401). Briefly: NVS_NR_hPR: NovaScreen (NVS) Nuclear Receptor Binding Assay for human Progestron Receptor (PR) (AID 2283360).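 Also: active means loss of bound radioligand signal versus DMSO baseline.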 In short, it runs like this:
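Cell-free radioligand binding using receptor protein extracted from T47D cells, read by scintillation counting 18 hours after dosing. Loss of signal relative to DMSO baseline indicates displacement; primary screen single concentration 25 uM in duplicate, actives followed in concentration series.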

The target of assay [15] is T1, Estrogen receptor (Homo sapiens) + Estrogen receptor beta (Homo sapiens). The experiment in a line: OT_ER_ERaERb_0480: Odyssey Thera (OT) 8-hour HEK293T Protein-Complementation Assay for Estrogen Receptor-alpha/-beta Heterodimer (AID 2283352). In short, it runs like this:
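HEK293T protein-fragment complementation assay of ER-alpha/ER-beta LBD heterodimerisation, read 8 h after dosing. Mean nuclear/cytoplasmic fluorescence intensity measured by laser scanning cytometry; gain of signal fitted relative to DMSO.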

The target in assay [16] is Estrogen receptor (Homo sapiens) (UniProt P03372). Briefly: NVS_NR_hER: NovaScreen (NVS) Nuclear Receptor Binding Assay for human Estrogen Receptor (ER) (AID 2283348). In short, it runs like this:
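Scintillation signal from bound radioligand was measured 18 hours after chemical addition to cell-free MCF7 protein extracts, with DMSO as baseline. Activity was scored as signal loss; compounds ran first at 25 uM in duplicate.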

In assay [17] the target is chimpanzee Androgen Receptor (AR), AR (gene 747460) (UniProt O97775). Briefly: NVS_NR_cAR: NovaScreen (NVS) Nuclear Receptor Binding Assay for chimpanzee Androgen Receptor (AR) (AID 2283346).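 Also: radioligand displacement from AR measured by scintillation counting in a cell-free assay; a loss of bound radioligand signal versus DMSO counts as binding.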 In short, it runs like this:
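Cell-free competition binding with insect-cell (Sf9/Sf21) extracted chimpanzee AR; scintillation signal from lysate at 72 h. Screened in duplicate at 25 uM, then concentration-response for actives; fitting relative to DMSO.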

Assay [18] addresses rat Mineralocorticoid Receptor (MR), Nr3c2 (gene 25672) (UniProt P22199). Briefly: NVS_NR_rMR: NovaScreen (NVS) Nuclear Receptor Binding Assay for rat Mineralocorticoid Receptor (MR) (AID 2283355). In short, it runs like this:
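Adrenalectomized rat brain supernatant was dosed with test chemical, then radioligand binding was measured by scintillation counting at 24 h. Initial testing ran in duplicate at 25 uM, followed by concentration series for actives.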

Chain of Androgen Receptor/SRC-1 Co-activator, AR (gene 367) (P10275 whole entry, looked up, the tested form may be a part): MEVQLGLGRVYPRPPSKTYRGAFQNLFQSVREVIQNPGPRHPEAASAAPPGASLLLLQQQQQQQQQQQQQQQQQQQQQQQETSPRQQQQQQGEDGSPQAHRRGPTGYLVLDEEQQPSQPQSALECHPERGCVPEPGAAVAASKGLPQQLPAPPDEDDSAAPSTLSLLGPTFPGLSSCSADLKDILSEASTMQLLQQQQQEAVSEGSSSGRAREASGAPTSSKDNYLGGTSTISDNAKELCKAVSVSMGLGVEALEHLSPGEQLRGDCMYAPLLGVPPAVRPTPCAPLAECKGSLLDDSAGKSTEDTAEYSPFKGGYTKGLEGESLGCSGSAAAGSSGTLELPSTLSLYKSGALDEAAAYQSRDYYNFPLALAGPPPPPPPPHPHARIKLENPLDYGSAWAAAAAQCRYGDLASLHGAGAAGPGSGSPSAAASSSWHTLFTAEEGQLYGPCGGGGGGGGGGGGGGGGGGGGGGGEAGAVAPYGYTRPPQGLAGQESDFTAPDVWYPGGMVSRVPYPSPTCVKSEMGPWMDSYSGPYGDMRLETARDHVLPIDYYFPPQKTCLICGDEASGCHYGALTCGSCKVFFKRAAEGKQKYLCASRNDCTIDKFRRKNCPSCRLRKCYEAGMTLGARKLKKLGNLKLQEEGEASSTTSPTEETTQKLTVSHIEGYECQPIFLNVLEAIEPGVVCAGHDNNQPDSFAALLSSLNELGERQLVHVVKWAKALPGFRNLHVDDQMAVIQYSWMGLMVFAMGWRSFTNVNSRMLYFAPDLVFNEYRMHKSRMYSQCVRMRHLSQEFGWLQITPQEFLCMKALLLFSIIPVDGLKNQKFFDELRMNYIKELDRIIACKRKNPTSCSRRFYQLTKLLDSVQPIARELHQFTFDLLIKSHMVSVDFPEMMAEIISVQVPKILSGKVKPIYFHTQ
Chain of Estrogen receptor (Homo sapiens) (P03372 whole entry, looked up, the tested form may be a part): as the sequence (P03372 whole entry, looked up, the tested form may be a part) above
Chain of Estrogen receptor beta (Homo sapiens) (Q92731 whole entry, looked up, the tested form may be a part): as the sequence (Q92731 whole entry, looked up, the tested form may be a part) above
Chain of chimpanzee Androgen Receptor (AR), AR (gene 747460) (O97775 whole entry, looked up): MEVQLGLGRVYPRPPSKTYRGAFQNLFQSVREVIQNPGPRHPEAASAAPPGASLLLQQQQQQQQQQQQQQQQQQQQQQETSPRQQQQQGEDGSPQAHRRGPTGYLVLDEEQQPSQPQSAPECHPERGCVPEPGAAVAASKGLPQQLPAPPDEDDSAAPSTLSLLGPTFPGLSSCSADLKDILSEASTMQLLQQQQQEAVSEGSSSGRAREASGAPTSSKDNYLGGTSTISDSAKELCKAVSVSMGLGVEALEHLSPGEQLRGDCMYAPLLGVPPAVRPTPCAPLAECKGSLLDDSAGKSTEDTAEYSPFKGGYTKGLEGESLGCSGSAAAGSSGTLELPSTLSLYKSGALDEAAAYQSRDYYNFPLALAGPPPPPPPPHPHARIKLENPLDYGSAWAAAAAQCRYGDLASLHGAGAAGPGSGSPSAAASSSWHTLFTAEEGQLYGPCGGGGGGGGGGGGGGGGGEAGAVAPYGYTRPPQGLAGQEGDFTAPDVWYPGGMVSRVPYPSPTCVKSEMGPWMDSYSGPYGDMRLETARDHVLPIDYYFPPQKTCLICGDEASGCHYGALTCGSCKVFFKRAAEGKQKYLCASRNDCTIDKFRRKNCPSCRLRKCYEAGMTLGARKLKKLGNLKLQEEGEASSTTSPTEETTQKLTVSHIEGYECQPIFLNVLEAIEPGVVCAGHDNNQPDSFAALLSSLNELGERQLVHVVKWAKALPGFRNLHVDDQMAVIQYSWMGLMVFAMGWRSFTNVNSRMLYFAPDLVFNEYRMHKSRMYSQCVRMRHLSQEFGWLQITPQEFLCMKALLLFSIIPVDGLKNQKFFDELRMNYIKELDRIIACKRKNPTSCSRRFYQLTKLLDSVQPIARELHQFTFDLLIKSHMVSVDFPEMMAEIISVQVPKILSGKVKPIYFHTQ
Chain of human Peroxisome Proliferator-activated Receptor alpha (PPARa), PPARA (gene 5465) (Q07869 whole entry, looked up): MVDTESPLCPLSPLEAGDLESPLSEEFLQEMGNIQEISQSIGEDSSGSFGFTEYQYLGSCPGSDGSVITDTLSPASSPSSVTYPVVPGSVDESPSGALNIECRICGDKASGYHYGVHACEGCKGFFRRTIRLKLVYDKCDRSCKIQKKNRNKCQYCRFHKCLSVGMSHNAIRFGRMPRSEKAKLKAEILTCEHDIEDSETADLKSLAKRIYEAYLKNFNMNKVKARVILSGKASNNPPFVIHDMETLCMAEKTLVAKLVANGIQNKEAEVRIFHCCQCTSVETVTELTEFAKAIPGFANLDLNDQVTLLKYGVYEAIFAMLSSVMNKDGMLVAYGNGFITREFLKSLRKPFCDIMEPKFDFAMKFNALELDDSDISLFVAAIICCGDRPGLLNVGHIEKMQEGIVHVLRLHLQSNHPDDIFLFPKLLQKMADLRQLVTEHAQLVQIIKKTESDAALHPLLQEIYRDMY

On to `O=C1OC(c2ccc(O)cc2)(c2ccc(O)cc2)c2ccccc21`, for which the compound was classed as inactive in [1] and in assay [5]. Also, the concentration at half-maximal activity (AC50) in [2] was 35.3 µM (active); in assay [3] it was 60.1 µM (active); in [4] it was 12 µM (active).

Regarding `CN(C)C(=O)NC1(c2ccccc2)CCN(CC[C@@]2(c3ccc(F)c(F)c3)CN(C(=O)c3ccccc3)CCO2)CC1`, the AC50 in assay [6] was 0.276 µM (active). For the same compound, the result in assay [7] was inactive.

Regarding `O=C1NC(=O)C(c2ccccc2)(c2ccccc2)N1`, the compound was classed as inactive in [8] and in assay [9].

`CCCCc1nc2cccnc2n1Cc1ccc(-c2ccccc2-c2nnn[nH]2)cc1`: the outcome in [6], in [10], in assay [7], in assay [11], in assay [12] and in assay [4] was inactive.

On to `CC1=C(C)S(=O)(=O)CCS1(=O)=O`, for which the compound was called inactive in assay [10], in [11], in assay [2], in [3], in assay [13] and in [14].

`OCC(CO)n1cnc(-c2ccc(F)cc2)c1-c1ccnc(Oc2ccccc2)n1`: the compound was called inactive in [10], in assay [11], in assay [15], in [12] and in [4].

As for `O=C(NS(=O)(=O)/C=C/c1cccs1)c1ccc(F)cc1Br`, the outcome in assay [10], in assay [11], in assay [2], in assay [12] and in assay [4] was inactive.

Take `Nc1nc(=S)c2[nH]cnc2[nH]1`: the result in [16], in assay [10], in [11], in assay [15], in assay [2] and in assay [3] was inactive. Moreover, the outcome in assay [12] and in assay [4] was inactive.

For `CCCCC(CC)COP(=O)(OCC(CC)CCCC)OCC(CC)CCCC` (stereo unspecified), the AC50 in [17] was 18.1 µM (active).

As to `CC(C)OC(=O)C(C)(C)Oc1ccc(C(=O)c2ccc(Cl)cc2)cc1`, the compound was classed as inactive in [16], in assay [10], in assay [7], in assay [11], in assay [15] and in assay [3]. For the same compound, the outcome in [12] and in [4] was inactive. Besides, the AC50 in assay [2] is 34.4 µM (active).

Turning to `O=C1CCCCC1`, the call in assay [10], in assay [11], in [15], in assay [2], in assay [3] and in assay [12] was inactive. Moreover, the compound was classed as inactive in assay [4].

Take `c1ccc2occc2c1`: the compound was called inactive in assay [10] and in assay [11].

With `O=C(O)CC(O)(CC(=O)O)C(=O)O`, the compound was classed as inactive in [10], in [11], in assay [15], in [18], in [12] and in [4]. Besides, the result in assay [5] was inactive.

As for `CCc1cc(C2=C(C(=O)O)N(c3ccccc3C(F)(F)F)S(=O)(=O)c3ccccc32)cc2c1OCO2`, the AC50 in assay [17] was 25 µM (active).
